From PubChem BioAssay
Values joined by “and” are separate entries in the source; they are usually repeats but may differ in a detail not shown here. Equal values may be shown once. A number with no mark means an inactive call. Records with an inconclusive call do not appear. For some assays here: Potency and affinity values are given separately. Active and inactive are the calls of the source. Unless noted, the rule behind the calls is not given here.

System: not listed separately
Test: inducers of IRF3 signaling, differentiated THP-1 – cell-based, PMA-stimulated THP-1, luminescence (AID 1053176)
Settings: PMA-differentiated THP-1, IRF3 reporter luminescence; hits give high values
Work on `O=C1NC(=O)C(c2ccccc2Cl)=C1Nc1cccc(O)c1` yielded a fraction signal of -0.003. With `NC(=O)c1ccc(-c2nc(-c3ccc4c(c3)OCO4)c(-c3ccccn3)[nH]2)cc1` the fraction signal was -0.007. `CN(C)CCOc1ccc(-c2nc(-c3ccc4c(c3)CC/C4=N\O)c(-c3ccncc3)[nH]2)cc1` showed a fraction signal of -0.008. Work on `FC(F)(F)c1cccc(Nc2nccc(-c3cnn4nc(-c5ccccc5)ccc34)n2)c1` yielded a fraction signal of -0.0005. For `Nc1ncnc2occ(-c3ccc(NC(=O)Nc4cc(C(F)(F)F)ccc4F)cc3)c12`, the fraction signal was -0.0025 and -0.0215. With `Cn1cc(/C=C2\C(=O)Nc3cccnc32)c2ccccc21` the fraction signal was -0.0095. In the case of `Cc1ccc(O)cc1Nc1ccnc2cc(-c3ccccn3)ccc12`, the fraction signal was 0.014. With `Cn1c(-c2nonc2N)nc2cnccc21` the fraction signal was -0.0065. `Fc1ccc(-c2nc3n(c2-c2ccncc2)CCS3)cc1` showed a fraction signal of -0.0105. `COc1ccc(-c2oc3ncnc(N)c3c2-c2ccc(NC(=O)Nc3cc(C(F)(F)F)ccc3F)cc2)cc1` showed a fraction signal of 0.007. `NS(=O)(=O)c1ccc(N=Nc2c(O)[nH]c3ccc(Cl)cc23)cc1` showed a fraction signal of 0.0005.

Molecular target: Protein kinase 7 (PK7), Plasmodium falciparum 3D7 (PF3D7_0213400) (UniProt Q7YTF7)
Sequence (Q7YTF7 1-343): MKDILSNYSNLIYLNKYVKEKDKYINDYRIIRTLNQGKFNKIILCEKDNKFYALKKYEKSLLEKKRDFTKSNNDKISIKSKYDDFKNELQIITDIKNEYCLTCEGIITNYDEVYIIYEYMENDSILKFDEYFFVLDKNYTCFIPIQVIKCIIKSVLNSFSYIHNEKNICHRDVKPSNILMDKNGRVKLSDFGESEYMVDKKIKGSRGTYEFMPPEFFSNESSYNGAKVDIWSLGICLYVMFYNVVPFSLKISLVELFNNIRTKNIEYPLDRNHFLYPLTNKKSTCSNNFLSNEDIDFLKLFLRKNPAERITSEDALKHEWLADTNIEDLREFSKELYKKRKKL
Test: inhibition of Plasmodium PK7 catalytic activity – biochemical, TCAMS antimalarial set, Kinase-Glo luminescence (AID 1159587)
Settings: recombinant PfPK7, Kinase-Glo ATP depletion luminescence
For `CN(C)c1cc2c(Nc3ccc4nc(Cc5ccccc5)[nH]c4c3)ncnc2cn1`, the outcome was “inactive”. With `Nc1ncnc2occ(-c3ccc(NC(=O)Nc4cc(C(F)(F)F)ccc4F)cc3)c12` the outcome was “inactive”. In the case of `Cc1ccc(O)cc1Nc1ccnc2cc(-c3ccccn3)ccc12`, the outcome was “inactive”.

Molecular target: Calcium-dependent protein kinase 4 (Plasmodium falciparum (isolate 3D7)) (UniProt Q8IBS5)
Sequence (Q8IBS5 whole entry, looked up): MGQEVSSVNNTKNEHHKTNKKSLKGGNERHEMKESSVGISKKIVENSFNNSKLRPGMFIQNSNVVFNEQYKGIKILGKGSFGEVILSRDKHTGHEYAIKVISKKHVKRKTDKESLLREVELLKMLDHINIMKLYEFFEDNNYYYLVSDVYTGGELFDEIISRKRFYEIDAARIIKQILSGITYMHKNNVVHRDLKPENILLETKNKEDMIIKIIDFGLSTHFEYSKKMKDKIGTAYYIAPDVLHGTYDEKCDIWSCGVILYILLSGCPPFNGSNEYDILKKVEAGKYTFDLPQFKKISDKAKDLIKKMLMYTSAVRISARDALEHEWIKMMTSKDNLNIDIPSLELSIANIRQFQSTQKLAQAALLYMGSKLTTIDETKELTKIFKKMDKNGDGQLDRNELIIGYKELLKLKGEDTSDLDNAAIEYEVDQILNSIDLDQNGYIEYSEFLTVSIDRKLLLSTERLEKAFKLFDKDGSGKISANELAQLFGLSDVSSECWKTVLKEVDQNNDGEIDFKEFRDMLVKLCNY
Test: PfCDPK4 kinase inhibitors, biochemical, TCAMS library (AID 1159588; cut-off not given, nearly all actives have IC50 up to about 0.91 µM)
Settings: recombinant PfCDPK4, Kinase-Glo ATP depletion luminescence
In the case of `CN(C)c1cc2c(Nc3ccc4nc(Cc5ccccc5)[nH]c4c3)ncnc2cn1`, the outcome was “inactive”. With `Nc1ncnc2occ(-c3ccc(NC(=O)Nc4cc(C(F)(F)F)ccc4F)cc3)c12` the outcome was “inactive”. For `Cc1ccc(O)cc1Nc1ccnc2cc(-c3ccccn3)ccc12`, the outcome was “inactive”.

System: Aerobactin synthetase IucA (Klebsiella pneumoniae)
Test: inhibition of K. pneumoniae IucA enzyme – biochemical, Tocris library, absorbance (AID 1345561);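 note: 100% = enzyme without compound and 0% = no enzyme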
Settings: purified IucA enzyme assay, absorbance (OD) read-out; hits give low values; concentration not given here
With `Cn1cc(C2=C(c3cn(CCCSC(=N)N)c4ccccc34)C(=O)NC2=O)c2ccccc21` the remaining activity was 106%. In the case of `NC(=O)c1ccc(-c2nc(-c3ccc4c(c3)OCO4)c(-c3ccccn3)[nH]2)cc1`, the remaining activity was 110%. `Fc1ccc(-c2nc3n(c2-c2ccncc2)CCS3)cc1` gave a remaining activity of 117%.

System: not listed separately
Test: viability loss in pontine glioma line – cell-based, SU-DIPG-XVII, MIPE5.0, CellTiter-Glo, qHTS, dose response (AID 1347060; cut-off not given, nearly all actives have AC50 up to about 26 µM;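 for AC50: cells exposed to compound for 48 hours before viability readout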)
Settings: CellTiter-Glo ATP luminescence
With `O=C1NC(=O)C(c2c[nH]c3ccccc23)=C1c1c[nH]c2ccccc12` the AC50 was 11.8 µM (active). With `NC(=O)c1ccc(-c2nc(-c3ccc4c(c3)OCO4)c(-c3ccccn3)[nH]2)cc1` the outcome was “inactive”. For `Cn1cc(/C=C2\C(=O)Nc3cccnc32)c2ccccc21`, the AC50 was 8.33 µM (active). With `COc1ccc(-c2oc3ncnc(N)c3c2-c2ccc(NC(=O)Nc3cc(C(F)(F)F)ccc3F)cc2)cc1` the AC50 was 3.72 µM (active).

System: not listed separately
Test: viability loss in pontine glioma line – cell-based, SU-DIPG-XIII, MIPE4.0, CellTiter-Glo, qHTS, dose response (AID 1347061; cut-off not given, nearly all actives have AC50 up to about 37 µM;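 note: cells exposed to compound for 48 hours before readout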)
Settings: CellTiter-Glo ATP luminescence
For `COc1cc2ncn(-c3cc(OCc4ccccc4S(C)(=O)=O)c(C#N)s3)c2cc1OC`, the outcome was “inactive”. For `Cn1c(=O)c(Oc2ccc(F)cc2F)cc2cnc(NC3CCOCC3)nc21`, the outcome was “inactive”. For `NC(=O)c1ccc(-c2nc(-c3ccc4c(c3)OCO4)c(-c3ccccn3)[nH]2)cc1`, the outcome was “inactive”. With `CN(C)CCOc1ccc(-c2nc(-c3ccc4c(c3)CC/C4=N\O)c(-c3ccncc3)[nH]2)cc1` the outcome was “inactive”.

System: not listed separately
Test: viability loss in pontine glioma line – cell-based, JHH-DIPG-1, MIPE4.0, CellTiter-Glo, qHTS, dose response (AID 1347062; cut-off not given, nearly all actives have AC50 up to about 27 µM;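 for AC50: cells exposed to compound for two days before readout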)
Settings: JHH-DIPG-1 viability, CellTiter-Glo ATP luminescence
For `Cn1cc(C2=C(c3c4n(c5ccccc35)CCC(CN)C4)C(=O)NC2=O)c2ccccc21` (stereo not given), the AC50 was 13.2 µM (active). With `COc1cc2ncn(-c3cc(OCc4ccccc4S(C)(=O)=O)c(C#N)s3)c2cc1OC` the outcome was “inactive”. For `Cn1c(=O)c(Oc2ccc(F)cc2F)cc2cnc(NC3CCOCC3)nc21`, the outcome was “inactive”. In the case of `NC(=O)c1ccc(-c2nc(-c3ccc4c(c3)OCO4)c(-c3ccccn3)[nH]2)cc1`, the outcome was “inactive”. With `CN(C)CCOc1ccc(-c2nc(-c3ccc4c(c3)CC/C4=N\O)c(-c3ccncc3)[nH]2)cc1` the AC50 was 18.7 µM (active). For `Cn1cc(/C=C2\C(=O)Nc3cccnc32)c2ccccc21`, the outcome was “inactive”.

System: not listed separately
Test: viability loss in pontine glioma line – cell-based, SU-DIPG-IV, MIPE4.0, CellTiter-Glo, qHTS, dose response (AID 1347063; cut-off not given, nearly all actives have AC50 up to about 30 µM;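 note: compound exposure lasted 48 hours before the viability readout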)
Settings: CellTiter-Glo ATP luminescence
With `Cn1cc(C2=C(c3c4n(c5ccccc35)CCC(CN)C4)C(=O)NC2=O)c2ccccc21` (stereo not given) the AC50 was 18.7 µM (active). With `COc1cc2ncn(-c3cc(OCc4ccccc4S(C)(=O)=O)c(C#N)s3)c2cc1OC` the outcome was “inactive”. With `NC(=O)c1ccc(-c2nc(-c3ccc4c(c3)OCO4)c(-c3ccccn3)[nH]2)cc1` the outcome was “inactive”. In the case of `CN(C)CCOc1ccc(-c2nc(-c3ccc4c(c3)CC/C4=N\O)c(-c3ccncc3)[nH]2)cc1`, the AC50 was 13.2 µM (active). In the case of `Cn1cc(/C=C2\C(=O)Nc3cccnc32)c2ccccc21`, the outcome was “inactive”.

System: not listed separately
Test: viability loss in pontine glioma line – cell-based, SU-DIPG-XIII, MIPE5.0, CellTiter-Glo, qHTS, dose response (AID 1347064; cut-off not given, nearly all actives have AC50 up to about 23 µM;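 for AC50: cells exposed to compound for 48 hours before the viability read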)
Settings: CellTiter-Glo ATP luminescence
For `Cn1c(=O)c(Oc2ccc(F)cc2F)cc2cnc(NC3CCOCC3)nc21`, the outcome was “inactive”. In the case of `Cn1cc(/C=C2\C(=O)Nc3cccnc32)c2ccccc21`, the AC50 was 8.33 µM (active). With `COc1ccc(-c2oc3ncnc(N)c3c2-c2ccc(NC(=O)Nc3cc(C(F)(F)F)ccc3F)cc2)cc1` the AC50 was 3.72 µM (active).

System: not listed separately
Test: viability loss in pontine glioma line – cell-based, SU-DIPG-XXV, MIPE5.0, CellTiter-Glo, qHTS, dose response (AID 1347065; cut-off not given, nearly all actives have AC50 up to about 26 µM;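 note: cells exposed to compound for 48 hours before ATP readout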)
Settings: CellTiter-Glo ATP luminescence
With `Cn1cc(C2=C(c3c4n(c5ccccc35)CCC(CN)C4)C(=O)NC2=O)c2ccccc21` (stereo not given) the outcome was “inactive”. With `COc1cc2ncn(-c3cc(OCc4ccccc4S(C)(=O)=O)c(C#N)s3)c2cc1OC` the outcome was “inactive”. With `COc1ccc(COc2ccc(Cc3cnc(N)nc3N)cc2OC)cc1` the outcome was “inactive”. With `O=C1NC(=O)C(c2c[nH]c3ccccc23)=C1c1c[nH]c2ccccc12` the AC50 was 18.6 µM (active). For `Cn1c(=O)c(Oc2ccc(F)cc2F)cc2cnc(NC3CCOCC3)nc21`, the outcome was “inactive”. For `NC(=O)c1ccc(-c2nc(-c3ccc4c(c3)OCO4)c(-c3ccccn3)[nH]2)cc1`, the outcome was “inactive”. In the case of `Cn1cc(/C=C2\C(=O)Nc3cccnc32)c2ccccc21`, the AC50 was 9.34 µM (active). For `COc1ccc(-c2oc3ncnc(N)c3c2-c2ccc(NC(=O)Nc3cc(C(F)(F)F)ccc3F)cc2)cc1`, the AC50 was 1.66 µM (active).
